Assay results from PubChem BioAssay.
Calls of active or inactive are those of the source. The rule behind the calls is not given here.

Biological target: Pantothenate synthetase (Mycobacterium tuberculosis (strain ATCC 25618 / H37Rv)) (UniProt P9WIL5)
Assay: Recombinant Mtb pantothenate synthetase (PanC) inhibitors, coupled enzyme, confirmatory (AID 375);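 note: 0% = full reaction with vehicle and 100% = no enzyme background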
Conditions: coupled enzyme assay; at 10 µM, stronger effect = higher value

Chain of Pantothenate synthetase (Mycobacterium tuberculosis (strain ATCC 25618 / H37Rv)) (P9WIL5 whole entry, looked up): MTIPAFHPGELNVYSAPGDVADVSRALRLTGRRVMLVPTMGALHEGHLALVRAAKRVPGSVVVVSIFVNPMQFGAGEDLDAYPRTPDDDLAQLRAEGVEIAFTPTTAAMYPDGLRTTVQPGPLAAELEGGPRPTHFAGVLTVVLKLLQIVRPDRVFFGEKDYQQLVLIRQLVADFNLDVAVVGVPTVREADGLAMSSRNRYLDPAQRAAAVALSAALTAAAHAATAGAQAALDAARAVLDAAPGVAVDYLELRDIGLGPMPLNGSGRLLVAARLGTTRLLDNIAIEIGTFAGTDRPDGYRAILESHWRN

Row | SMILES | inhibition
1 | O=C(COC(=O)C12CC3CC(CC(O)(C3)C1)C2)N1CCN(S(=O)(=O)c2ccc(Cl)cc2)CC1 | 3% (inactive)
2 | COc1ccc(C2=Nn3c(nnc3-c3ccccc3)SC2)cc1OC | 0% (inactive)
3 | Cc1nc2ccccn2c1C(=O)NCCCN1CCOCC1 | 10% (inactive)
4 | CCOc1ccc(S(=O)(=O)N2CCN(C(=O)c3cccn3C)CC2)cc1 | 0% (inactive)
5 | CC(C)(C)C(=O)CCN1C(=O)C2(OCCO2)c2ccccc21 | 0% (inactive)
6 | Cc1cc2cc(CN(CC3CCCO3)C(=O)c3cnccn3)c(=O)[nH]c2cc1C (stereo not given) | 4% (inactive)
7 | COc1cc2nc(N3CCN(C(=O)C4COc5ccccc5O4)CC3)nc(N)c2cc1OC (stereo not given) | 3% (inactive)
8 | CCN(CC)C(=O)Oc1ccc(NC(C)=O)cc1 | 0% (inactive)
9 | COc1ccccc1-n1c(SCC(=O)NC(C)(C)C)nnc1-c1ccco1 | 0% (inactive)
10 | CN(C)S(=O)(=O)c1ccc(C(=O)Nc2ccccc2C(=O)O)cc1 | 8% (inactive)
11 | O=c1[nH]c(N2CCCCC2)nc2c1CCCC2 | 0% (inactive)
12 | Nc1nc(SCc2ccc(Cl)cc2Cl)n[nH]1 | 5% (inactive)
13 | Cc1ccc2[nH]c(=O)c(CN(CCCN3CCOCC3)C(=O)Nc3cccc(Cl)c3)cc2c1 | 0% (inactive)
14 | CCOc1ccc(NC(=O)COC(=O)Cn2cnnn2)cc1OCC | 0% (inactive)
15 | CCc1ccc(NC(=O)C2CC(=O)N(C(C)C)C2)cc1 (stereo not given) | 0% (inactive)
16 | Nc1nnc(SCCOc2ccccc2)s1 | 3% (inactive)
17 | CC(=O)C1=C(C)OC(N)=C(C#N)C1c1ccncc1 (stereo not given) | 0% (inactive)
18 | Cc1ccc(CN2C(=O)CCC2C(=O)NC2CCCC2)cc1 (stereo not given) | 0% (inactive)
19 | CCOC(=O)c1c(NCc2ccc3c(c2)OCO3)c2ccccc2[nH]c1=O | 0% (inactive)
20 | O=c1[nH]c2ccccc2n1CCCN1CCN(C(c2ccccc2)c2ccccc2)CC1 | 1% (inactive)

Row | SMILES | inhibition
21 | Cc1c(CNCc2cccs2)c(C(=O)O)c(C)n1Cc1ccccc1 | 0% (inactive)
22 | COc1ccc(Cl)cc1NC(=O)CSc1nncn1-c1cccnc1 | 9% (inactive)
23 | Cc1nc(C)c(C(=O)Nc2ccc(Oc3ccccc3)cc2)o1 | 0% (inactive)
24 | CCOc1ccc(N(CC(=O)NCC2CCCO2)S(=O)(=O)c2ccc(OC)c(OC)c2)cc1 (stereo not given) | 0% (inactive)
25 | CCCCN(CCCNC(=O)C1CCN(S(=O)(=O)CC)CC1)c1ccccc1 | 0% (inactive)
26 | Cc1ccc2cc(CN(Cc3ccc(F)cc3)Cc3nnnn3C3CCCC3)c(=O)[nH]c2c1 | 6% (inactive)
27 | Cc1ccc(CCNC(=O)Cn2cccc2)cc1 | 0% (inactive)
28 | CCn1nnc(NC(=O)c2ccc(-c3ccc(Cl)cc3)o2)n1 | 2% (inactive)
29 | OCCN(CCO)c1nc(N2CCCCC2)c2nc(N(CCO)CCO)nc(N3CCCCC3)c2n1 | 0% (inactive)
30 | CCn1c2ccccc2c2cc(Nc3cc(C)nc4ncnn34)ccc21 | 0% (inactive)
31 | Cc1ccc(NC(=O)CSc2nnc(CNC(=O)c3c(F)cccc3Cl)o2)cc1 | 3% (inactive)
32 | COc1ccc(-c2onc(C)c2-c2ccccc2)c(O)c1 | 3% (inactive)
33 | O=C(OCc1nnc(-c2ccccc2)o1)C1=COCCO1 | 0% (inactive)
34 | CC(CN1c2ccccc2Sc2ccccc21)N(C)C (stereo not given) | 0% (inactive)
35 | CCOc1cc(C(=O)Nc2ncccn2)cc(OCC)c1OCC | 2% (inactive)
36 | COc1ccccc1N(CN1CCCC1=O)C(=O)c1c(F)cccc1Cl | 0% (inactive)
37 | COc1ccc(C)cc1NC(=O)c1nnn(Cc2cccc(F)c2)c1N | 13% (inactive)
38 | CSc1ccccc1NC(=O)C1CCCO1 (stereo not given) | 7% (inactive)
39 | O=C(NCc1ccco1)c1noc2c1CCCCC2 | 12% (inactive)
40 | O=C(c1cnn2c(C(F)(F)F)cc(-c3ccco3)nc12)N1CCc2ccccc2C1 | 3% (inactive)
